Test [1] in a line: small molecules captured by biotinylated probe aFSTL3 – biochemical, small-molecule microarray, fluorescence 635/667, stem cell growth factor project, primary screen (AID 1064).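 Further: measures binding of the biotinylated anti-FSTL3 antibody to printed compounds.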 Particulars: higher = more signal.
Test [2] can be described thus: binders from COS7 lysate, DM2A8 probe, primary screen, torsin A project, cell lysate, small-molecule microarray, fluorescence 635/667 (AID 1065). The conditions noted are these: higher = more signal, COS7 lysate expressing mutant human TOR1A.
Test [3] in a line: small molecules captured by biotinylated probe aFGF2 – biochemical, small-molecule microarray, fluorescence 635/667, stem cell growth factor project, primary screen (AID 1067).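 Further: measures binding of biotinylated aFGF2 protein to printed compounds on slides; z-score merges feature fluorescence and signal-to-noise across triplicate slides.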 Particulars: higher = more signal.
A short description of test [4]: small molecules captured by biotinylated probe aFGF10 – biochemical, small-molecule microarray, fluorescence 635/667, stem cell growth factor project, primary screen (AID 1071).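 Further: score merges 667 nm spot intensity and signal to noise from triplicate slides.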 Particulars: higher = more signal.
The target of test [5] is Neurogenic locus notch homolog protein 2 (Homo sapiens) (UniProt Q04721). Nature of the test: small molecules binding Notch2 protein – biochemical, small-molecule microarray, 635 nm fluorescence, stem cell growth factors, primary screen (AID 1073). Particulars: higher = more signal.
Neurogenic locus notch homolog protein 2 (Homo sapiens), sequence (Q04721 whole entry, looked up, canonical isoform): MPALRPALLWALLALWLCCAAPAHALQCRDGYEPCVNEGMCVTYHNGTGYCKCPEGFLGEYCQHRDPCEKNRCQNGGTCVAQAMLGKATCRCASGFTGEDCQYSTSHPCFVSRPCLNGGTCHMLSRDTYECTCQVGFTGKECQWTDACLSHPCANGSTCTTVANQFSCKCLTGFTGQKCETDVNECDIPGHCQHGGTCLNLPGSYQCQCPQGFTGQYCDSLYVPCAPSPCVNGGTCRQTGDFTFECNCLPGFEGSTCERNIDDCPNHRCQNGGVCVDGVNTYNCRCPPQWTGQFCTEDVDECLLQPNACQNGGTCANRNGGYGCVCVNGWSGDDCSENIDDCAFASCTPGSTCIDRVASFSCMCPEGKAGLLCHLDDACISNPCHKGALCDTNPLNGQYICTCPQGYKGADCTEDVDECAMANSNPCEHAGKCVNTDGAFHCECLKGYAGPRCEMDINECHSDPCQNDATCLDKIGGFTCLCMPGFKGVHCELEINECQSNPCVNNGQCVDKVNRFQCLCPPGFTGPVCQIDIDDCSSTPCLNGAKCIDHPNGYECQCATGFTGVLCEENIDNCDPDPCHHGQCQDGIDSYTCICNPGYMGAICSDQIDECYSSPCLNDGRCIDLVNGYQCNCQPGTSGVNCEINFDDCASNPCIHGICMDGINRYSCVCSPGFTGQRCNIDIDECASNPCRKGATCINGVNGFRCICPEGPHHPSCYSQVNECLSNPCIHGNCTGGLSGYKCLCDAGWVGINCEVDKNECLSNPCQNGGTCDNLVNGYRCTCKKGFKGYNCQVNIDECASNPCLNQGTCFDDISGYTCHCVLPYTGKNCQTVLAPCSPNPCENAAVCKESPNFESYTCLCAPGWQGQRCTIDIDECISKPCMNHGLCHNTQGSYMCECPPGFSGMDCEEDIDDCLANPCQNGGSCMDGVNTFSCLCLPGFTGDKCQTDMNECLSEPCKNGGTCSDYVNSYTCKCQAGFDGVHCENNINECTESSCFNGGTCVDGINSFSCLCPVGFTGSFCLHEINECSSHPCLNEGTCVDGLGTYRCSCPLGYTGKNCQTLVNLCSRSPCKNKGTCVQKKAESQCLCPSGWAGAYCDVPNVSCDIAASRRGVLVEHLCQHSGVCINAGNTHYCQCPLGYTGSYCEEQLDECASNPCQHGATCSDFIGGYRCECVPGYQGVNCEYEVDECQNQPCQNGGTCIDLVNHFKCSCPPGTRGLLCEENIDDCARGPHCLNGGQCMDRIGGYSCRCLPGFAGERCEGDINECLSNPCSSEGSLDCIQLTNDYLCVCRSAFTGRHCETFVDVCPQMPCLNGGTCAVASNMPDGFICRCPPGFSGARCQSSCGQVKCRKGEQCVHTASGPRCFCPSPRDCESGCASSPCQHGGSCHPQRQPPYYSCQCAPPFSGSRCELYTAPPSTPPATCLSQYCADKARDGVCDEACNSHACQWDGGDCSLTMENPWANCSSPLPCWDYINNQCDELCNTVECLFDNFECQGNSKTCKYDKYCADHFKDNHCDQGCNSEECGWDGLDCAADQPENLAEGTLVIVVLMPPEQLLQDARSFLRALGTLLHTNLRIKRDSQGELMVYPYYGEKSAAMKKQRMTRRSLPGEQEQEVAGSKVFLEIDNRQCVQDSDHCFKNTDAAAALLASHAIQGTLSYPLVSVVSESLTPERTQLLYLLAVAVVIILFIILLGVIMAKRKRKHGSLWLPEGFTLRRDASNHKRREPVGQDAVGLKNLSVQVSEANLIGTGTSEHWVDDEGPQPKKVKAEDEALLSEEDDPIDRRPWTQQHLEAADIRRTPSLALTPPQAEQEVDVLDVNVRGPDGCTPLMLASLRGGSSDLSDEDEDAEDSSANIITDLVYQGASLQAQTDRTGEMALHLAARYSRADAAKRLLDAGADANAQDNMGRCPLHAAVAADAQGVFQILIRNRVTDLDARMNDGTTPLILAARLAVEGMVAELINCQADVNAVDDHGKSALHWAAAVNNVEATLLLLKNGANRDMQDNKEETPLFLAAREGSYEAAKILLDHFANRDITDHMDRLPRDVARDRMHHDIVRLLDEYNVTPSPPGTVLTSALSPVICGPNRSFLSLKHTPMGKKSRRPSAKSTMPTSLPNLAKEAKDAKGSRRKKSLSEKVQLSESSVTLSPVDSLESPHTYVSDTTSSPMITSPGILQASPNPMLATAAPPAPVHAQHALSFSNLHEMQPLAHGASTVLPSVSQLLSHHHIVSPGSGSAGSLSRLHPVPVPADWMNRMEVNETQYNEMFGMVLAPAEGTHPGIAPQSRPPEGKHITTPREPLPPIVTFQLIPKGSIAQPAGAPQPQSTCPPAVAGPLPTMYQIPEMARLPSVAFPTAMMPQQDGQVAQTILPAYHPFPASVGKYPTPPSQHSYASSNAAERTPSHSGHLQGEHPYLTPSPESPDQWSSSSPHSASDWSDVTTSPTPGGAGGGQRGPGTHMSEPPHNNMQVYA
Test [6] addresses Pro-neuregulin-1, membrane-bound isoform (Homo sapiens) (UniProt Q02297). Nature of the test: small molecules binding neuregulin-1 protein – biochemical, small-molecule microarray, fluorescence 635/667, psychiatric disease protein project, primary screen (AID 1075).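 Further: score combines 667 nm spot fluorescence with signal to noise.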 The conditions noted are these: NRG1 binding, 635 nm fluorescence, higher = more signal.
Test [7] deals with Neuregulin-1 EGF-like domain. As to the kind of experiment: small molecules binding NRG1 EGF domain – biochemical, small-molecule microarray, 635 nm fluorescence, primary screen (AID 1081).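 Further: binding of the protein to compounds printed on small-molecule microarray slides.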 Particulars: higher = more signal.
Test [8] can be described thus: FRG1 expression reporter modulators in myotubes – cell-based, C2C12 myotubes, firefly/Renilla luciferase, luminescence, FRG1 inhibition for FSHD, primary screen (AID 1084). Particulars: FRG1 promoter luciferase, higher = more signal, called active from +8 up or from −8 down.
Test [9] can be described thus: small molecules captured by biotinylated probe aFST – biochemical, small-molecule microarray, fluorescence 635/667, stem cell growth factor project, primary screen (AID 1086).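 Further: score merges 667 nm fluorescence with signal-to-noise of each printed compound spot.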 The conditions noted are these: higher = more signal.
Test [10] in a line: binders of probe aHhip on microarray, primary screen, stem cell growth factor project, biochemical, small-molecule microarray, fluorescence 635/667 (AID 1087).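 Further: score merges spot fluorescence at 667nm with spot signal to noise ratio.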 The conditions noted are these: higher = more signal.
For test [11], the system named is PRMT1 (protein arginine N-methyltransferase 1). As to the kind of experiment: small molecules binding arginine methyltransferase PRMT1 – biochemical, small-molecule microarray, 635 nm fluorescence, primary screen (AID 1088).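 Further: binding of Prmt1 protein to compounds spotted on small-molecule microarray slides.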 Particulars: higher = more signal.
A short description of test [12]: growth effects on S. cerevisiae YJM789 – YJM789 clinical isolate, OD600, 24 h, basal, primary screen (AID 1089).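 Further: growth of clinical yeast isolate S. cerevisiae YJM 789 seeded 1000 cells per well; test concentration not given here.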 The conditions noted are these: higher = more signal, called active from +8 up or from −8 down.
Test [13] is described as follows: S. pombe growth modifiers, basal conditions – strain 972, OD600, 24 h, no modulator, primary screen (AID 1090).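 Further: basal condition with compound alone and no growth modifier present; test concentration not given here.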 The conditions noted are these: S. pombe 972 growth, higher = more signal, called active from +8 up or from −8 down.
Test [14] in a line: budding yeast growth modifiers under rapamycin – strain BY4716, OD600, 96 h, primary screen (AID 1091). Further: test concentration not given here. The conditions noted are these: S. cerevisiae BY4716 + rapamycin, higher = more signal, called active from +8 up or from −8 down.
Test [15] has as its target Torsin-1A-interacting protein 2 (Homo sapiens) (UniProt Q8NFQ8). Nature of the test: small molecules binding lysate-expressed LULL1 – cell lysate, human LULL1 lysate, 635/667 nm fluorescence, primary screen (AID 1092).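 Further: probe is lysate of COS7 cells overexpressing human LULL1; score merges per-feature 667 nm fluorescence with signal-to-noise.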 Particulars: small-molecule microarray, hLULL1 lysate binding, 635 nm fluorescence; higher = more signal.
Test [16] in a line: optical density change of DRC41 E. coli – strain DRC41, OD650, 24 h, E. coli filamentation project, primary screen (AID 1093).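 Further: MC1000 strain lacking acrAB efflux and sulA so SOS filamentation is blocked; test concentration not given here.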 Particulars: E. coli DRC41 growth, higher = more signal, called active from +8 up or from −8 down.
Test [17] can be described thus: probe aLefty2 binding to arrayed compounds – biochemical, biotinylated probe, 635/667 nm fluorescence, primary screen (AID 1094).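 Further: score merges spot fluorescence near 667 nm with spot signal-to-noise ratio.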 Particulars: small-molecule microarray, higher = more signal.
Test [18] deals with Noggin (protein binding on small-molecule microarray). Nature of the test: small molecules binding Noggin protein – biochemical, 635/667 nm fluorescence, primary screen (AID 1095).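 Further: score merges 667 nm feature fluorescence with signal to noise over triplicate slides.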 The conditions noted are these: 635 nm fluorescence, higher = more signal.
For test [19], the target named is Neurogenic locus notch homolog protein 3 (Homo sapiens) (UniProt Q9UM47). As to the kind of experiment: small molecules binding NOTCH3 protein – biochemical, 635/667 nm fluorescence, primary screen (AID 1096). Particulars: small-molecule microarray, 635 nm fluorescence, higher = more signal.
Neurogenic locus notch homolog protein 3 (Homo sapiens), sequence (Q9UM47 whole entry, looked up): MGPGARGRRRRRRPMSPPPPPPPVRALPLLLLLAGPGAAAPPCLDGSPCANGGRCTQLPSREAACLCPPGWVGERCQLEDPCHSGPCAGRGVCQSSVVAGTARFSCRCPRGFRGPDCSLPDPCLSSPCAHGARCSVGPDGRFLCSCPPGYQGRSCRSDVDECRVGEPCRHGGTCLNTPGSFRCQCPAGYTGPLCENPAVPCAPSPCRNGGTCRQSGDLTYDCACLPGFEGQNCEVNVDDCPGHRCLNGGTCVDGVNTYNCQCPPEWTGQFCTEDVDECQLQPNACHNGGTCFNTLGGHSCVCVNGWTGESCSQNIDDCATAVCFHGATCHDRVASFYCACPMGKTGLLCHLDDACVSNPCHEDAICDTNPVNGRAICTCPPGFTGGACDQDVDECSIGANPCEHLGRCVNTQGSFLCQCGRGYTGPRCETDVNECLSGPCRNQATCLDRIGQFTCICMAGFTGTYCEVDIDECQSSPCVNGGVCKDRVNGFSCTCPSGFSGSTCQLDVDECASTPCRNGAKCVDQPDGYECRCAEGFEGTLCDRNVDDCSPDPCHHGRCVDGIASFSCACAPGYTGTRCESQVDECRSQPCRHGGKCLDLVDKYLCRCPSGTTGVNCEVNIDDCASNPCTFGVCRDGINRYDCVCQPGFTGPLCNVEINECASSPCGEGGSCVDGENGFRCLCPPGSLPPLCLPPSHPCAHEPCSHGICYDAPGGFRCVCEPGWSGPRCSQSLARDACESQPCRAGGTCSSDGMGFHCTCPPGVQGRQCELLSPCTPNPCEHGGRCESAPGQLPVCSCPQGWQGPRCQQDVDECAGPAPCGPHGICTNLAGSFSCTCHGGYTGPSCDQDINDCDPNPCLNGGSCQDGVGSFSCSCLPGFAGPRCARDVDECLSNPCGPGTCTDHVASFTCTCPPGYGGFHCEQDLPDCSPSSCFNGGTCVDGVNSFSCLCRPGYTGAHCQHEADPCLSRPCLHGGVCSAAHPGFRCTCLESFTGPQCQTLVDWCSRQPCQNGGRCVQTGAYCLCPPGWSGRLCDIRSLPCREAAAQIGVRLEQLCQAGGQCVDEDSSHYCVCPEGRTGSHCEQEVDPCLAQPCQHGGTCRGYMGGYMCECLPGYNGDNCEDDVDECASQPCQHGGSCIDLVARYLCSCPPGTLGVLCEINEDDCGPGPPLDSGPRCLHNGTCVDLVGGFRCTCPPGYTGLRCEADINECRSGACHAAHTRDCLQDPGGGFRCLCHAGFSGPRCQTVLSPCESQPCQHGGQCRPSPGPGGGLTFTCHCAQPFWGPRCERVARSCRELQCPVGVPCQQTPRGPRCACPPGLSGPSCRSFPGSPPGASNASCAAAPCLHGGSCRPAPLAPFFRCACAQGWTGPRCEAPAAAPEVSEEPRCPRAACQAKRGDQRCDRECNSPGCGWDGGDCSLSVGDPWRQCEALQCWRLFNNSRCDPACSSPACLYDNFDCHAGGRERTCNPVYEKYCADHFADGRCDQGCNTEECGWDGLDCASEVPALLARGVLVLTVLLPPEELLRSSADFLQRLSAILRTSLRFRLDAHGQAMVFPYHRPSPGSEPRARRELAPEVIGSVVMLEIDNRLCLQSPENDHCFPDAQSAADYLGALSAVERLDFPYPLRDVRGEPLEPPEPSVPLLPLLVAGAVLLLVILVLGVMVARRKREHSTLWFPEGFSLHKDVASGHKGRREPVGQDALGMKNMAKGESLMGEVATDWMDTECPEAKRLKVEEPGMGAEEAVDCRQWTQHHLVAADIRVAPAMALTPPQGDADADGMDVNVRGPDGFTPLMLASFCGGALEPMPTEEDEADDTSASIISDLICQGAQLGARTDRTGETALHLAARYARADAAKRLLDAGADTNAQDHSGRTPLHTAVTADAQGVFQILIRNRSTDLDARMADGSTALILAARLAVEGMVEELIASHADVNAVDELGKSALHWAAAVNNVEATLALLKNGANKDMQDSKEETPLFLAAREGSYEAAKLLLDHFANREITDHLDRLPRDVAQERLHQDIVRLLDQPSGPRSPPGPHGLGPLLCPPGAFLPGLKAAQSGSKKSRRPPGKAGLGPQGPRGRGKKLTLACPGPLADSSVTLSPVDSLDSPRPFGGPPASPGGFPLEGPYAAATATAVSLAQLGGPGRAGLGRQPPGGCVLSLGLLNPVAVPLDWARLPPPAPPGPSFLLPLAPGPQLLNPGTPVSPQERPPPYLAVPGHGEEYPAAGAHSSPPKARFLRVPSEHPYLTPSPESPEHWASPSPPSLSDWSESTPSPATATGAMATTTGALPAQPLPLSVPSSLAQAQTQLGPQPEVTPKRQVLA
A short description of test [20]: probe aEGFR binding to arrayed compounds – biochemical, biotinylated probe, 635/667 nm fluorescence, primary screen (AID 1097).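 Further: probe is a biotinylated anti-EGFR antibody binding compounds printed on slides; score combines fluorescence near 667 nm and signal to noise of each spot.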 Particulars: small-molecule microarray, higher = more signal.

Activity calls are given as the source filed them.

As to `O=C1C2C=CC(C(O)c3ccc(I)cc3)N(Nc3ccccc3)C2C(=O)N1c1ccccc1` (stereo not given), the composite z-score in test [1] is 0.996; in [2], 0.404; in test [3], 0.106; in [4] it was 0.368; in test [5] it was 1.54; in test [6], 2.13. The composite z-score was 1.22 in test [7]; 1.27 in [9]; -0.0988 in test [10]; 1.34 in test [11]; 3.31 in test [15]; 0.265 in test [17]. Besides, the values for the composite z-score in [18], in test [19] and in test [20] were -0.369, 0.82 and 0.0352, respectively. Besides, the z-score in test [8] was -1.92 (inactive); in [12], -0.165 (inactive); in test [13], 0.912 (inactive); in [14], 0.879 (inactive); in test [16] it was -0.882 (inactive).
In the case of `O=C1O[C@H](c2ccccc2)[C@H](c2ccccc2)N2[C@H]1[C@@H](C(=O)N1CCCCCCC1)[C@]1(C(=O)Nc3ccc(C#CC4(O)CCCCCC4)cc31)[C@H]2c1ccccc1OCCO`, the composite z-score in test [1] was 4; in test [2], 2.61; in test [3], 0.935; in [4], 1.46; in test [5], 1.83; in [6], 2.5. Further, the composite z-score in test [7] was 1.33; in [9], 3.82; in test [10], 1.9; in test [11], 1.54; in test [15], 5.1; in [17] it was 1.91. The results for the composite z-score in test [18], in test [19] and in test [20] were 2.38, 1.03 and 1.51, respectively. Moreover, the z-score is -1.5 (inactive) in [8]; 1.56 (inactive) in test [12]; 0.462 (inactive) in test [13]; 3.41 (inactive) in [14]; 1.04 (inactive) in test [16].
As to `Cc1nc2cc(Br)ccc2c(=O)n1Cc1cccc(O)c1`, the composite z-score is -0.473 in test [1]; 0.116 in test [2]; 0.0275 in test [3]; 0.659 in test [4]; 0.418 in test [5]; -0.134 in test [6]. Moreover, the composite z-score in test [7] was 1.06; in test [9] it was 0.314; in test [10], 0.409; in test [11], 1.57; in test [15], 1.16; in test [17], -0.0607. The composite z-score was 1.33 in [18], -0.108 in test [19] and -0.0474 in [20]. Besides, the z-score in test [8] is 0.156 (inactive); in test [12] it was 0.104 (inactive); in test [13], -1.84 (inactive); in [14], -0.973 (inactive); in test [16] it was 1.22 (inactive).
`CCOC(=O)C1=CCC(c2ccccc2)N(S(=O)(=O)c2ccc([N+](=O)[O-])cc2)C1` (stereo not given): the composite z-score is -0.239 in test [1]; -0.181 in test [2]; -0.112 in test [3]; 0.154 in test [4]; 1.17 in [5]; -0.0979 in test [6]. In addition, the composite z-score was 0.549 in [7]; 0.06 in [9]; 0.0505 in [10]; -0.411 in [11]; 1.33 in test [15]; -0.0081 in test [17]. Besides, the results for the composite z-score in test [18], in [19] and in test [20] were -0.578, 0.0968 and 0.0506, respectively. For the same molecule, the z-score in test [8] is -0.877 (inactive); in test [12], 0.687 (inactive); in test [13], 0.668 (inactive); in test [14] it was 1.25 (inactive); in [16], -0.319 (inactive).
For the molecule `C=C/C=C/[C@@H]1C(=C)CN([C@@H](Cc2ccccc2)C(=O)OC)[C@H]1[C@@H](O)Cc1ccccc1`, the composite z-score is -0.252 in test [1]; 0.814 in test [2]; -0.109 in test [3]; 0.34 in test [4]; 0.186 in [5]; 0.404 in test [6]. In addition, the composite z-score in test [7] was 1; in test [9], 0.101; in test [10], -0.0645; in test [11] it was 1.44; in test [15], 1.57; in test [17], -0.0975. Also, the composite z-score in test [18] was 0.0905; in test [19], 0.731; in test [20] it was -0.0228. The z-score was -0.661 (inactive) in test [8]; -0.03 (inactive) in [12]; -1.63 (inactive) in test [13]; 0.415 (inactive) in [14]; 0.85 (inactive) in [16].

Source of the values: PubChem BioAssay.
